Test results as given in PubChem BioAssay (NCI).
The panel holds about 83,000 compounds, 20% with a hit somewhere; the sample as a whole holds those more often.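 Results are percent growth after 48 hours of single-concentration exposure. 100 means growth as in untreated cells, lower positive values show inhibition; negative values down to -100 show cell death.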 Activity calls are given as the source filed them. The calls were made as follows: active = growth percent below 10; inactive = the rest.

Experiments:
Assay in all cases: NCI-60 one-dose screen, 48 h (100 = growth as untreated, 0 = no growth, -100 = all killed)
Conditions in all cases: 10 µM unless noted
NCI-H23 lung = test system: NCI-H23 lung
NCI-H226 lung = test system: NCI-H226 lung
NCI-H322M lung = test system: NCI-H322M lung
HOP-62 NSCLC = test system: HOP-62 NSCLC
NCI-H460 lung = test system: NCI-H460 lung
HOP-92 NSCLC = test system: HOP-92 NSCLC
NCI-H522 lung = test system: NCI-H522 lung
A549/ATCC NSCLC = test system: A549/ATCC NSCLC
786-0 renal = test system: 786-0 renal
COLO 205 colon = test system: COLO 205 colon
DU-145 prostate = test system: DU-145 prostate
K-562 leukemia = test system: K-562 leukemia
MALME-3M melanoma = test system: MALME-3M melanoma
MDA-MB-231 breast = test system: MDA-MB-231 breast
RXF 393 renal = test system: RXF 393 renal
SF-268 CNS = test system: SF-268 CNS
SF-295 CNS = test system: SF-295 CNS
SF-539 CNS = test system: SF-539 CNS
UACC-257 melanoma = test system: UACC-257 melanoma
M14 melanoma = test system: M14 melanoma

Measured: growth

CC(C)(C)c1ccc(S(=O)(=O)Oc2ccc(-c3sc4cc(OS(=O)(=O)c5ccc(C(C)(C)C)cc5)ccc4c3C(=O)c3ccc(OCCN4CCCCC4)cc3)cc2)cc1
inactive: NCI-H23 lung 93.3% | NCI-H226 lung 94.7% | NCI-H322M lung 96.1% | HOP-62 NSCLC 90.8% | NCI-H460 lung 104% | HOP-92 NSCLC 84.4% | NCI-H522 lung 72% | A549/ATCC NSCLC 87.4% | 786-0 renal 89% | COLO 205 colon 101% | DU-145 prostate 114% | K-562 leukemia 103% | MALME-3M melanoma 107% | MDA-MB-231 breast 103% | RXF 393 renal 103% | SF-268 CNS 102% | SF-295 CNS 94.5% | SF-539 CNS 96.8% | UACC-257 melanoma 106% | M14 melanoma 99.2%

CC(=O)N1N=C(c2ccc(Nc3nc(Nc4ccc(F)cc4)nc(Nc4ccc(F)cc4)n3)cc2)CC1c1ccc(N(C)C)cc1 (configuration not stated)
active: RXF 393 renal 9.66%
inactive: NCI-H23 lung 52.2% | NCI-H226 lung 74.6% | NCI-H322M lung 84% | HOP-62 NSCLC 54.5% | NCI-H460 lung 54.3% | HOP-92 NSCLC 35.3% | A549/ATCC NSCLC 39.3% | 786-0 renal 58.5% | COLO 205 colon 46.6% | DU-145 prostate 78.2% | K-562 leukemia 16.8% | MALME-3M melanoma 42.1% | MDA-MB-231 breast 70% | SF-268 CNS 74.4% | SF-295 CNS 18.2% | SF-539 CNS 65.5% | UACC-257 melanoma 74.2% | M14 melanoma 40.2%

O=C(N/N=C/c1ccc(Cl)cc1)c1ccc(NC(=O)c2ccccn2)cc1
active: NCI-H460 lung 4.21% | 786-0 renal 4.44%
inactive: NCI-H23 lung 54.5% | NCI-H226 lung 42.8% | NCI-H322M lung 66.4% | HOP-62 NSCLC 59.4% | HOP-92 NSCLC 51.6% | A549/ATCC NSCLC 26.1% | COLO 205 colon 59.1% | DU-145 prostate 60.7% | K-562 leukemia 61% | MALME-3M melanoma 44.9% | MDA-MB-231 breast 41.4% | RXF 393 renal 64.7% | SF-268 CNS 70.5% | SF-295 CNS 56.4% | SF-539 CNS 46% | UACC-257 melanoma 63.3% | M14 melanoma 55.4%

COc1ccc(-c2nc3ccc(C)cc3c3c2c(=O)n(C)c(=O)n3C)cc1OC
inactive: NCI-H23 lung 98.8% | NCI-H226 lung 108% | NCI-H322M lung 118% | HOP-62 NSCLC 112% | NCI-H460 lung 112% | HOP-92 NSCLC 99.2% | NCI-H522 lung 107% | A549/ATCC NSCLC 89.9% | 786-0 renal 103% | COLO 205 colon 109% | DU-145 prostate 108% | K-562 leukemia 107% | MALME-3M melanoma 111% | MDA-MB-231 breast 102% | RXF 393 renal 99.2% | SF-268 CNS 100% | SF-295 CNS 91.3% | SF-539 CNS 108% | UACC-257 melanoma 114% | M14 melanoma 109%

O=C(/C=C/c1ccccc1)N(C1CCCCC1)C1CCCCC1
inactive: NCI-H23 lung 74.3% | NCI-H226 lung 84.7% | NCI-H322M lung 105% | HOP-62 NSCLC 131% | NCI-H460 lung 86.8% | HOP-92 NSCLC 84.3% | NCI-H522 lung 70.9% | A549/ATCC NSCLC 73.8% | 786-0 renal 82.2% | COLO 205 colon 99.9% | DU-145 prostate 104% | K-562 leukemia 81.1% | MALME-3M melanoma 104% | MDA-MB-231 breast 86% | RXF 393 renal 84.7% | SF-268 CNS 104% | SF-295 CNS 78.1% | SF-539 CNS 105% | UACC-257 melanoma 80.7% | M14 melanoma 87.6%

CC/C(=C(/c1ccc(O)cc1)c1ccc(OCCN2CCCCC2)cc1)c1ccc(OC)cc1
inactive: NCI-H23 lung 79.2% | NCI-H226 lung 103% | NCI-H322M lung 90.2% | HOP-62 NSCLC 83.5% | NCI-H460 lung 57.4% | HOP-92 NSCLC 70.2% | A549/ATCC NSCLC 64.4% | 786-0 renal 57.1% | DU-145 prostate 71.3% | MDA-MB-231 breast 55.1% | RXF 393 renal 68.4% | SF-268 CNS 62.6% | SF-295 CNS 86.9% | SF-539 CNS 86.3% | UACC-257 melanoma 81%
active: COLO 205 colon -28.9% | K-562 leukemia -30.8% | MALME-3M melanoma -28.3% | M14 melanoma -61.2%

O=C(/C=C/C12c3ccccc3C(c3ccccc31)C1C(=O)NC(=O)C12)c1ccc(Cl)cc1Cl (configuration not stated)
active: NCI-H460 lung 8.61% | NCI-H522 lung 9.1% | COLO 205 colon -8.3% | K-562 leukemia 7.41% | RXF 393 renal -4.59%
inactive: NCI-H23 lung 32.9% | NCI-H226 lung 78.7% | NCI-H322M lung 41.4% | HOP-62 NSCLC 21% | HOP-92 NSCLC 37.6% | A549/ATCC NSCLC 37.4% | 786-0 renal 19.1% | DU-145 prostate 23% | MALME-3M melanoma 48.2% | MDA-MB-231 breast 19.3% | SF-268 CNS 33.3% | SF-295 CNS 40.8% | SF-539 CNS 39.4% | UACC-257 melanoma 41% | M14 melanoma 24.4%

N[C@@H]1CCC[C@H]1NCCCCN1C(=O)c2cccc3cc([N+](=O)[O-])cc(c23)C1=O
active: NCI-H460 lung 6.71%
inactive: NCI-H23 lung 39.3% | NCI-H226 lung 11% | NCI-H322M lung 41.2% | HOP-62 NSCLC 31.7% | HOP-92 NSCLC 34.5% | NCI-H522 lung 40.6% | A549/ATCC NSCLC 22.4% | 786-0 renal 25% | COLO 205 colon 22.8% | DU-145 prostate 22.2% | K-562 leukemia 18.6% | MALME-3M melanoma 57.5% | MDA-MB-231 breast 45.1% | RXF 393 renal 32.3% | SF-268 CNS 34.3% | SF-295 CNS 55.5% | SF-539 CNS 32.7% | UACC-257 melanoma 61.2% | M14 melanoma 63.7%

COc1ccc2c(c1)C(C)Cc1c(ncnc1-n1cnc3cc(C)ccc31)N2C (configuration not stated)
active: NCI-H460 lung 3.98% | HOP-92 NSCLC -2.48% | COLO 205 colon -46.9% | K-562 leukemia 7.68% | SF-295 CNS 6.97% | M14 melanoma 8.87%
inactive: NCI-H23 lung 30.4% | NCI-H226 lung 60% | NCI-H322M lung 48.6% | HOP-62 NSCLC 28.4% | NCI-H522 lung 11.7% | A549/ATCC NSCLC 13.6% | 786-0 renal 12.3% | DU-145 prostate 10.2% | MALME-3M melanoma 78.7% | MDA-MB-231 breast 28.9% | RXF 393 renal 35.7% | SF-268 CNS 26% | SF-539 CNS 10.7% | UACC-257 melanoma 47.3%

C=CCN=c1sc(-c2ccc3ccccc3c2)cn1NC(=O)c1cc2ccc1CCc1ccc(cc1)CC2
inactive: NCI-H23 lung 55.8% | NCI-H226 lung 75.2% | NCI-H322M lung 97.6% | HOP-62 NSCLC 75.2% | NCI-H460 lung 52.3% | HOP-92 NSCLC 59.6% | A549/ATCC NSCLC 56.1% | 786-0 renal 70.1% | COLO 205 colon 44.5% | DU-145 prostate 75% | K-562 leukemia 35% | MALME-3M melanoma 76.7% | MDA-MB-231 breast 92.9% | RXF 393 renal 74.1% | SF-268 CNS 62.3% | SF-295 CNS 46% | SF-539 CNS 77.9% | UACC-257 melanoma 48.7% | M14 melanoma 75.6%

COC(=O)/C=C1/SC(=Nc2ccc(F)cc2)N(CCc2c[nH]c3ccc(O)cc23)C1=O
inactive: NCI-H23 lung 62.2% | NCI-H226 lung 62.5% | NCI-H322M lung 92.1% | HOP-62 NSCLC 27.6% | NCI-H460 lung 25.3% | HOP-92 NSCLC 40.2% | A549/ATCC NSCLC 69.5% | 786-0 renal 40.6% | COLO 205 colon 78.2% | DU-145 prostate 37.2% | K-562 leukemia 37.7% | MALME-3M melanoma 58.9% | MDA-MB-231 breast 59.3% | RXF 393 renal 32% | SF-268 CNS 45.9% | SF-295 CNS 61.5% | SF-539 CNS 45.3% | UACC-257 melanoma 39.4% | M14 melanoma 40.1%

Nc1nc2ccccc2c2c(=O)c3cc(Cl)ccc3sc12
inactive: NCI-H23 lung 87.5% | NCI-H226 lung 92.7% | NCI-H322M lung 91.8% | HOP-62 NSCLC 89.7% | NCI-H460 lung 86.2% | HOP-92 NSCLC 81.3% | NCI-H522 lung 93.4% | A549/ATCC NSCLC 93.9% | 786-0 renal 98.5% | COLO 205 colon 114% | DU-145 prostate 14.6% | K-562 leukemia 96.1% | MALME-3M melanoma 108% | MDA-MB-231 breast 84.7% | RXF 393 renal 108% | SF-268 CNS 13% | SF-295 CNS 96.2% | SF-539 CNS 95.5% | UACC-257 melanoma 99.1% | M14 melanoma 105%

COc1nc(/C=C\Nc2ccc3c(c2)OCCOCCOCCOCCO3)nc(OC)n1
inactive: NCI-H23 lung 85.7% | NCI-H226 lung 103% | NCI-H322M lung 90.5% | HOP-62 NSCLC 109% | HOP-92 NSCLC 95.7% | NCI-H522 lung 109% | A549/ATCC NSCLC 99.2% | 786-0 renal 97.7% | COLO 205 colon 109% | DU-145 prostate 97.2% | K-562 leukemia 101% | MALME-3M melanoma 85% | MDA-MB-231 breast 91.2% | RXF 393 renal 100% | SF-268 CNS 92.8% | SF-295 CNS 91.2% | SF-539 CNS 96.9% | UACC-257 melanoma 105% | M14 melanoma 96.4%

COc1ccccc1/C=C/C(=O)Nc1ccc(F)cc1
inactive: NCI-H23 lung 88.2% | NCI-H226 lung 98% | NCI-H322M lung 104% | HOP-62 NSCLC 88.7% | HOP-92 NSCLC 86.8% | NCI-H522 lung 72.4% | A549/ATCC NSCLC 92.9% | 786-0 renal 97.7% | COLO 205 colon 101% | DU-145 prostate 98.6% | K-562 leukemia 84.8% | MALME-3M melanoma 95.9% | MDA-MB-231 breast 88.6% | RXF 393 renal 102% | SF-268 CNS 99.7% | SF-295 CNS 96% | SF-539 CNS 101% | UACC-257 melanoma 99.4% | M14 melanoma 96.7%

C=C1C(=O)O[C@H]2[C@H]1CC/C(COC(=O)/C=C\C(=O)NCc1ccc(Cn3c(=O)sn(CCCCl)c3=O)cc1)=C\CC[C@@]1(C)O[C@@H]21
active: COLO 205 colon 4.69%
inactive: NCI-H23 lung 84.1% | NCI-H226 lung 92.9% | NCI-H322M lung 107% | HOP-62 NSCLC 87.7% | NCI-H460 lung 93.4% | HOP-92 NSCLC 81.7% | A549/ATCC NSCLC 92.7% | 786-0 renal 67.7% | DU-145 prostate 45.9% | K-562 leukemia 26.7% | MALME-3M melanoma 49.6% | MDA-MB-231 breast 71.9% | RXF 393 renal 86.9% | SF-268 CNS 93.5% | SF-295 CNS 99.4% | SF-539 CNS 79.9% | UACC-257 melanoma 68.9% | M14 melanoma 40.4%
